High-throughput results: PubChem, National Center for Advancing Translational Sciences (NCATS)
FUS suppressor = qHTS for Suppressors of FUS Proteinopathy: Primary screen using FUS-linked yeast assay | S. cerevisiae FUS-expressing, growth rescue, OD600, 24 h | Potency, µM (series often up to 76.6 µM), hits mostly activators | 390,000 compounds, 0.24% hits | AID 1347120, 2019;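 further: plate controls were DMSO vehicle for no effect and reference control for full effect; nearly all actives have a fitted effect of over 55% in size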
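Compound concentration series was pinned onto galactose-induced FUS-expressing yeast seeded at OD 0.005. Plates sat 24hr at 30C; absorbance at 600 nm gave growth. DMSO served as background control.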
ClpP mod = qHTS Assay for Activators of ClpP. purified B. subtilis ClpP, FRET peptide cleavage, 20 min. Potency, µM (titrated, usually from 57.5 µM), for the others: at the highest dose activity change, negative = active. 340,000 compounds, 1.9% hits; active means well fitted falling curve with a large enough effect; inconclusive means small, poorly fitted or top-dose-only effect; inactive means no such curve, though single readings can be large or run the other way; further: the source files actives as falling curves though it sought activators and does not explain the sign; nearly all actives have a fitted effect of over 65% in size
Target sequence (P80244 whole entry, looked up): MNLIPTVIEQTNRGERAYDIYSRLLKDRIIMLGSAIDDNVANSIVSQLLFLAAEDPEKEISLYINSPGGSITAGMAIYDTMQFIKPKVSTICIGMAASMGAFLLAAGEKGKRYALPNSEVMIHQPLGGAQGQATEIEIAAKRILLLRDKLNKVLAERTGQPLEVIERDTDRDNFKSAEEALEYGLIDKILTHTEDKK
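Buffer: 100 mM Tris/HCl pH8, 100 mM KCl, 0.05% low protease BSA, 2.5% glycerol, 0.01% Tween-20. ClpP 10 microg/mL final; 20 min RT; delta FRET normalized to ADEP and DMSO controls.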
Abeta yeast res = qHTS for compounds that reverse cellular toxicity of Amyloid beta (A-beta) peptide in yeast: Primary Screen | AID 1347071, 2019 | 410,000 compounds, 0.063% hits | Potency, µM (top dose mostly 46.1 µM), usual class: activators | yeast expressing A-beta42, growth rescue, OD600, 48 h; response scale: 0% DMSO, 100% iron-clioquinol control; further: nearly all actives have a fitted effect of over 55% in size
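Yeast A-beta toxicity model in growth medium with pinned compounds, 48 h at 30 C; growth read as absorbance at 600 nm. Normalized to FeCl3/clioquinol equimolar mix (positive) and DMSO (negative).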
TDP-43 yeast inh = qHTS of TDP-43 Inhibitors | TDP-43 expressing yeast growth rescue, BacTiter-Glo, 24 h | Potency, µM (series often up to 46.1 µM), for inactives: top-dose growth rescue (activation), actives largely listed as activators | 410,000 compounds, 1.8% hits; further: % of control where 0% means no effect; nearly all actives have a fitted effect of over 50% in size
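Growth rescue of TDP-43-toxic yeast measured as ATP luminescence (BacTiter-Glo). Cells grown to mid-log in raffinose, induced in galactose at OD600=0.02, exposed to compound 24 hr at 30 deg C.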
MmCpn inh = Inhibitors of TCP-1 ring complex (TRiC) of Methanococcus maripaludis (MmCpn): qHTS. Chaperonin Mm-Cpn (Methanococcus maripaludis). purified Mm-Cpn ATPase, ADP Transcreener TR-FRET. Potency, µM (top dose mostly 76.9 µM), for inactives: at the top dose activity, negative = inhibition, usual class: inhibitors. 330,000 compounds, 0.031% hits. AID 504842, 2011; further: on the % scale 0 is the no-effect control and ±100 the full control effect; nearly all actives have a fitted effect of over 80% in size
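Quantitative HTS used 25 nM Mm-CPN and 10 uM ATP in magnesium/KCl Tris buffer, pH 7.4, with 1 mM DTT. Hydrolysis ran 30 min at 37°C; ADP was read by HTRF.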
aSyn rescue = qHTS of alpha-syn Inhibitors; Yeast expressing alpha-synuclein, growth rescue, BacTiter-Glo, 24 h; Potency, µM (titrated, usually from 46.1 µM), without a hit: top-dose growth rescue (activation), hits mostly activators; 370,000 compounds, 0.14% hits; AID 652106, 2013; further: % of control where 0% means no effect; nearly all actives have a fitted effect of over 65% in size
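Galactose-induced alpha-syn yeast (OD600=0.02, raffinose-pregrown) + pinned cpd, 24 hr, 30 deg C; growth by BacTiter-Glo luminescence. Growth restoration scores as activation.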
* hit, by the source's call; [ ] = dose if it differs, or a comment. A selection: hits, their analogues and other compounds. The true share with any hit is near 3.6%. Unless noted, the call rests on the fitted dose curve; in most records, active means well fitted curve in the direction sought with a large enough effect; inconclusive means small, poorly fitted or top-dose-only effect, or another doubt; inactive means no such curve, though single readings can be large; an effect the other way counts as inactive or inconclusive. Potency means the concentration at half of the fitted maximal effect.

Screening CCc1ccc(-c2nc3cc(NC(=O)c4cc5ccccc5cc4OC)ccc3o2)cc1 returned FUS suppressor inactive, ClpP mod 4%, Abeta yeast res inactive and TDP-43 yeast inh inconclusive.
Screening O=C(c1cc(Cl)cc(Cl)c1)N1CC[C@H]2[C@H](CCCN2Cc2cc(F)cc(F)c2)C1 returned FUS suppressor inactive.
Screening Cc1cc(C)nc(N(C#N)CCOc2ccccc2)n1 returned FUS suppressor inactive, ClpP mod -3%, Abeta yeast res inactive, TDP-43 yeast inh 13µM* and aSyn rescue inconclusive.
`CC(C)Oc1cccc(C(=O)N/N=C/c2coc3ccccc3c2=O)c1` gave FUS suppressor inactive, ClpP mod 36%, Abeta yeast res inactive, TDP-43 yeast inh 18%, MmCpn inh 3% and aSyn rescue -3%.
For CCS(=O)(=O)N1CCc2cc(C(=O)NCc3ccccc3Cl)ccc21 the results were FUS suppressor inactive, ClpP mod -2%, Abeta yeast res inactive and TDP-43 yeast inh 11%.
Screening Cc1ccc(OCC(=O)N(Cc2ccccc2)C(C)C)c([N+](=O)[O-])n1 returned FUS suppressor inactive, ClpP mod 3.2µM*, Abeta yeast res inactive, TDP-43 yeast inh 13%, MmCpn inh 0% and aSyn rescue -2%.
Screening O=S(=O)(NCCc1csc2nc(-c3ccc(Cl)cc3)nn12)c1ccc2c(c1)OCCO2 returned FUS suppressor inactive, ClpP mod 0%, Abeta yeast res inactive and TDP-43 yeast inh 18%.
`CC(=O)N1CC(=O)N=C1SCC(=O)Nc1nc(C)c(-c2ccccc2)s1` gave FUS suppressor inactive, ClpP mod 20µM*, Abeta yeast res inactive, TDP-43 yeast inh 8%, MmCpn inh -3% and aSyn rescue 1%.
Screening CCOC(=O)N1CCN(C(=O)c2cccn3c(=O)c4cc(Br)ccc4nc23)CC1 returned FUS suppressor inactive, ClpP mod -1%, Abeta yeast res inactive, TDP-43 yeast inh -14%, MmCpn inh 0% and aSyn rescue 13%.
Screening CCCSc1ncc(Cl)c(C(=O)Nc2sc3c(c2C(=O)NCCCOC)CCCC3)n1 returned ClpP mod inconclusive and aSyn rescue 1%.
`CCc1ccc(NC(=O)Nc2ccccc2OCc2cc(=O)n3ccccc3n2)cc1` gave FUS suppressor inactive, ClpP mod 11%, Abeta yeast res inactive and TDP-43 yeast inh 22%.
CCN(CC)C(=O)OCc1c(-c2cccc(OC)c2)ncc2ccccc12 was read as FUS suppressor inactive, ClpP mod -4%, Abeta yeast res inactive, TDP-43 yeast inh 11µM*, MmCpn inh 2% and aSyn rescue -14%.
Screening NS(=O)(=O)c1ccc(N=Nc2ccc(O)c3ncccc23)cc1 returned FUS suppressor inactive, ClpP mod 1%, Abeta yeast res inactive, TDP-43 yeast inh inconclusive, MmCpn inh -5% and aSyn rescue -22%.
For NS(=O)(=O)c1cccnc1Nc1c(Cl)cccc1Cl the results were FUS suppressor inactive, ClpP mod 28µM*, Abeta yeast res inactive, TDP-43 yeast inh -4%, MmCpn inh -2% and aSyn rescue -4%.
For CCN(CC)/[N+]([O-])=N/Oc1ccc([N+](=O)[O-])cc1[N+](=O)[O-] the results were aSyn rescue -73%.
Screening O=S(=O)(NCCc1csc(-c2ccc(F)cc2)n1)c1ccc(Cl)cc1 returned FUS suppressor inactive, ClpP mod -13%, Abeta yeast res 6.3µM* and TDP-43 yeast inh 11µM*.
Cc1nc2ccc(NC(=S)N3CCCC3)cc2nc1C was read as FUS suppressor inactive, ClpP mod -6%, Abeta yeast res inactive, TDP-43 yeast inh 15%, MmCpn inh 0% and aSyn rescue -6%.
Screening CCCCCCCCOc1ccc(C2OC34CCCCC3C(C#N)(C#N)C2(C#N)C(=N)O4)cc1 (stereo not given) returned FUS suppressor inactive, ClpP mod 20µM*, Abeta yeast res inactive, TDP-43 yeast inh 12%, MmCpn inh -6% and aSyn rescue 16%.
CCOCCCn1c(=N)c(C(=O)NCc2ccccc2)cc2c(=O)n3ccccc3nc21 was read as FUS suppressor inactive, ClpP mod 4%, Abeta yeast res inactive and TDP-43 yeast inh 5%.
CCOc1ccc(NC(=O)CN(c2ccc(Cl)cc2C)S(=O)(=O)c2ccccc2)cc1 was read as FUS suppressor 22µM*, ClpP mod -3%, Abeta yeast res inactive and TDP-43 yeast inh 7%.
Screening O=C(c1ccc(-c2cc(Cl)ccc2Cl)o1)N1CCOCC1 returned FUS suppressor inactive, Abeta yeast res inactive, TDP-43 yeast inh inconclusive, MmCpn inh -6% and aSyn rescue -4%.
Cc1cccc(C(=O)O/N=C(\c2ccccc2)c2cccnc2)c1 was read as FUS suppressor inactive, ClpP mod -2%, Abeta yeast res inactive, TDP-43 yeast inh 13µM*, MmCpn inh 1% and aSyn rescue 9%.
Screening COC(=O)N1C(=O)[C@](CC(C)C)(c2ccccc2)N1C(=O)OC returned FUS suppressor inactive, ClpP mod -1%, Abeta yeast res inactive, TDP-43 yeast inh inconclusive, MmCpn inh 1% and aSyn rescue 0%.
CCOc1ccc(CCNC(=O)Cn2ccc3cc(S(=O)(=O)N4CCCCCC4)ccc32)cc1 was read as FUS suppressor inactive, ClpP mod -11%, Abeta yeast res inactive and TDP-43 yeast inh -9%.
COc1ccc(-c2oc3cc(OC)c(O)c(OC)c3c(=O)c2OC)cc1O was read as FUS suppressor inactive, ClpP mod 2%, Abeta yeast res inactive, TDP-43 yeast inh 22µM* and aSyn rescue -1%.
Screening CC1CCCN(c2nc(-c3ccccc3O)nc3ccccc23)C1 (stereo not given) returned FUS suppressor inactive, ClpP mod 0%, Abeta yeast res inactive, TDP-43 yeast inh 20µM* and aSyn rescue 0%.
